Compound activity (PubChem)
KB-V1 MDR tox: qHTS assay for MDR1-selective chemotherapeutics: Primary screen using the drug-selected MDR subline cells KB-V1. AID 1347076, 2019. hit rate 3.4% among 400,000. KB-V1 MDR cells viability, CellTiter-Glo, 72 h. Potency, µM (highest dose often 46.1 µM), hits mostly cytotoxic; also: nearly all actives have a fitted effect of over 60% in size
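Drug-selected KB-V1 cells, grown in DMEM lacking phenol red with 10% FBS, receive compound titrations; after three days at 37 degrees C, surviving cell ATP is quantified by CellTiter-Glo luminescence and responses normalized and curve-fitted.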
ELG1 DNA repair: qHTS screen for small molecules that inhibit ELG1-dependent DNA repair in human embryonic kidney (HEK293T) cells expressing luciferase-tagged ELG1; HEK293T ELG1-luciferase reporter, luminescence, 16 h; DNA damage induced by 5-fluorouridine; Potency, µM (top dose mostly 46.1 µM), most hits filed as inhibitors; hit rate 2.3% among 330,000; AID 504467, 2011; also: nearly all actives have a fitted effect of over 55% in size
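Cells (2,000 per well) received 5-fluorouridine plus test compound or DMSO and were incubated 16 hr at 37 °C, 5% CO2. Luciferase activity was read by luminescence 30 min after ONE-Glo addition; signal suppression marked inhibition of damage-induced ELG1 function.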
SW480 rerep: A quantitative high throughput screen for small molecules that induce DNA re-replication in SW480 colon adenocarcinoma cells | hit rate 1.8% among 340,000 | SW480 DNA re-replication, Hoechst DNA content imaging, 48 h | Potency, µM (doses to about 46.1 µM), most hits filed as activators; also: nearly all actives have a fitted effect of over 55% in size
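Hoechst fluorescence of nuclei (405 nm excitation, 500-530 nm emission) measured by plate-scanning imager after 48 hr compound exposure at 37 C; re-replication scored as increased number of nuclei with elevated intensity.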
KB-3-1 tox: qHTS assay for MDR1-selective chemotherapeutics: Primary screen using the parental adenocarcinoma cell KB-3-1; KB-3-1 viability, CellTiter-Glo ATP luminescence, 72 h; Potency, µM (top dose mostly 46.1 µM), most hits filed as cytotoxic; hit rate 1.4% among 400,000; also: nearly all actives have a fitted effect of over 60% in size
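Viability of parental KB-3-1 cells, measured by CellTiter-Glo luminescence, followed a 72 h incubation at 37 °C with pinned compounds in phenol-red-free DMEM containing 10% FBS.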
MCF10A rerep: A quantitative high throughput screen for small molecules that induce DNA re-replication in MCF 10a normal breast cells; MCF 10A DNA re-replication, Hoechst nuclear intensity, 48 h; Potency, µM (doses to about 46.1 µM), most hits filed as activators; hit rate 2.9% among 350,000; also: nearly all actives have a fitted effect of over 50% in size
Numbers stand for hits; - = inactive; ? = inconclusive; . = no result given; [ ] = dose if it differs, or a comment. In the library only some 8.2% were active in any assay of this set; here they are far more common. Calls follow the shape of the dose curve; as a rule, active = well fitted curve in the direction sought with a large enough effect; inconclusive = small, poorly fitted or top-dose-only effect, or another doubt; inactive = no such curve, though single readings can be large; an effect the other way counts as inactive or inconclusive.

SMILES	KB-V1 MDR tox	ELG1 DNA repair	SW480 rerep	KB-3-1 tox	MCF10A rerep
O=S(=O)(Nc1c(F)cccc1F)c1ccc(Cl)nc1	-	?	0.92µM	-	-
Cc1ccc(N(C(=O)c2cccc(C)c2)S(=O)(=O)c2ccc(Cl)cc2)cc1	-	.	.	-	.
C=C1[C@@H](O)[C@H](Cc2ccccc2)N(Cc2ccccc2Br)S1(=O)=O	?	.	-[9.22 µM]	?	21µM
CN1CCN(Cc2cc(Cl)c3cccnc3c2OC(=O)c2cccs2)CC1	5.8µM	?	?	?	?
O=c1c2cc([N+](=O)[O-])cc([N+](=O)[O-])c2[nH]n1-c1ccccc1	0.82µM	-	-	?	?
CN(C(=O)CC1C(=O)NCCN1Cc1ccoc1)C1CCOCC1 (stereo not drawn)	-	-	-	-	-
Cn1ccsc1=NC(=O)c1ccc([N+](=O)[O-])o1	?	-	9.2µM	?	7.3µM
Cc1cc(-c2csc(NC(=O)c3cccc(S(=O)(=O)N(C)C)c3)n2)c(C)n1-c1ccccc1	-	?	-	-	-
CC(=O)c1ccc(Cc2ccc(C(C)=O)s2)s1	-	.	.	-	.
COc1ccc(N2CCN(S(=O)(=O)c3c(C)[nH]c(C)c3C(=O)N3CCCC3)CC2)cc1	-	-	-	-	-
COCc1cc(CN2CCN(C)CC2)c(O)c2ncccc12	3.7µM	-	?	?	?
O=C(CCc1ccc(Oc2cc([N+](=O)[O-])cc([N+](=O)[O-])c2)cc1)N1CCCCC1	?	13µM	-	-	?
CCN(C(=O)Cn1ncc2c1-c1cc(C)ccc1OC2)c1cc(Cl)ccc1OC	-	.	.	-	.
COc1ccc(CNC(=O)c2cc3c(=O)n(Cc4ccc(OC)cc4)ccc3nc2C)cc1	-	.	.	2.6µM	.
Cc1cccc(N(CC(=O)NCc2ccc(F)cc2)C(=O)c2csnn2)c1C	-	-	-	-	-
COCCn1c(C(C)C)nc2sc3ccccc3c(=O)c2c1=O	16.4µM	-	-	-	?
O=C(NCc1c(Cl)cccc1Oc1ccccc1)c1ccccc1	12µM	-	-	-	?
c1ccc(CCNc2ncnc3ccccc23)cc1	?	?	-	?	-
Cc1ccc(C(=O)C2CCN(CC(=O)Nc3nc(C)cs3)CC2)cc1	21µM	?	-	-	-
O=C(N/N=C/c1ccc2c(c1)OCO2)c1ccccn1	14.6µM	?	-	?	-
Cc1ccc(S(=O)(=O)c2c(N)n(CCCN(C)C)c3nc4ccccc4nc23)cc1	-	?	23µM	-	21µM
Cc1occc1C(=O)N1CCCC(N2CCN(c3cccc(C(F)(F)F)c3)CC2)C1 (stereo not drawn)	?	-	-	-	?
CCOc1ccccc1NC(=O)c1ccc2c(c1)C(=O)N(CC)C2=O	-	-	?	-	-
CCN(CC)CCOC(=O)c1ccc(NC(=O)CCn2c(=O)oc3ccccc32)cc1	-	.	.	-	.
CCn1nc(C)cc1C(=O)N1CCCC(Nc2ccc(F)c(F)c2)C1 (stereo not drawn)	?	-	-	-	-
SMILES	KB-V1 MDR tox	ELG1 DNA repair	SW480 rerep	KB-3-1 tox	MCF10A rerep
COc1ccc(C(=O)c2oc3ccccc3c2N)cc1	-	?	18µM	-	18µM
COc1ccc(/C=C2\CCCC3C2=NC(=S)NC3c2ccc(OC)cc2)cc1 (stereo not drawn)	-	?	18µM	-	7.3µM
Cc1cc(NC(=O)Nc2cccc([N+](=O)[O-])c2)no1	-	-	-[1.84 µM]	-	-
Cc1ccc(N(CC(=O)NCCSc2ccccc2)S(=O)(=O)c2ccc(F)cc2)cc1	-	.	.	-	.
CCOC(=O)[C@]12CCCC=C1N(Cc1ccccc1)C(=O)[C@H](CC(=O)NCC13CC4CC(CC(C4)C1)C3)C2	20.6µM	.	.	18.4µM	.
O=C(c1ccccc1F)N1CCN(c2ccc([N+](=O)[O-])c(NCc3cccnc3)c2)CC1	-	?	-	-	-
Cc1noc(NS(=O)(=O)c2ccc(N/C=C\C(=O)c3ccc4c(c3)OCO4)cc2)c1C	-	?	-	-	5.8µM
COc1ccc(-n2c(=O)c3c4c(sc3n(Cc3ccc(F)cc3)c2=O)CN(C(C)=O)CC4)c(OC)c1	-	.	.	-	.
Cc1cc(Cl)ccc1OCC(=O)OCC(=O)c1c(N)n(C)c(=O)n(C)c1=O	?	-	-	-	-
COC(=O)c1ccc(NC(=O)C(=O)c2cn(CC(=O)N3CCOCC3)c3ccccc23)cc1	-	-	-	-	-
CN(C)S(=O)(=O)c1cccc(N=C2NN=C(c3ccccc3)CS2)c1	?	?	13µM	?	-
CCOC(=O)CCCCC(=O)c1[nH]c(=O)[nH]c1CSc1nnc2c3ccccc3n(C(C)C)c2n1	14.6µM	-	-	-	-
CCC(C)n1cnc2c(c1=O)c1nc3ccccc3nc1n2Cc1ccc(OC)cc1 (stereo not drawn)	15µM	?	-	-	?
CCCCn1c(-c2csc3c2CCC(C)C3)n[nH]c1=S (stereo not drawn)	15µM	-	-	21µM	-
CCN(C(=O)CCS(=O)(=O)c1cc2[nH]c(=O)c(=O)[nH]c2cc1C)c1ccccc1	-	.	.	-	.
CCC(=O)c1c[nH]c(C(=O)NCCCN2CCOCC2)c1	?	-	-	-	-
O=C(O)c1cc2nc(-c3ccccc3)cc(-c3ccccc3)n2n1	-	-	-	-	-
Cc1ccc(S(=O)(=O)Nc2ncnc3sc(C)c(C)c23)cc1	3.66µM	-	-	?	?
Cc1cccc(N2CCN(S(=O)(=O)c3ccc4oc(=O)c5ncn(C)c5c4c3)CC2C)c1 (stereo not drawn)	?	.	.	-	.
Cc1cccc(NC2=C(Cl)C(=O)OC2OC(=O)c2ccco2)c1 (stereo not drawn)	-	-	4.6µM	-	?
N=C1/C(=C\c2ccc(-c3cc(Cl)cc(Cl)c3)o2)C(=O)N=C2SC=C(c3ccccc3)N12	?	-	-	-	-
CCc1noc(C)c1C(=O)NNC(=O)c1cc(OC)c(OC)c(OC)c1	-	-	18µM	-	-
COc1cc(C(CC(=O)NCc2ccccc2)N2Cc3ccccc3C2=O)cc(OC)c1OC (stereo not drawn)	-	.	.	-	.
CCCn1c(C)c(C(=O)OCC)c(O)c(-c2ccccc2)c1=O	-	.	-	-	-
CCc1ccccc1N(c1nc(-c2ccc(OC)c(OC)c2)no1)c1nc(-c2ccc(OC)c(OC)c2)no1	-	.	.	-	.
SMILES	KB-V1 MDR tox	ELG1 DNA repair	SW480 rerep	KB-3-1 tox	MCF10A rerep
O=C(c1cc(-c2ccncc2)nc2ccccc12)N1CCN(c2ccccc2O)CC1	-	?	-	-	-
Cc1ccc(C)c(-n2nnnc2Sc2nnnn2-c2ccccc2)c1	-	21µM	9.2µM	?	5.8µM
Cc1sc2ncnc(NCC3(N4CCOCC4)CCCCC3)c2c1C	?	?	-	-	-
Cc1ccc(C(=O)Nc2cccnc2)cc1S(=O)(=O)N1CCCCCC1	-	-	-	-	-
CCC(C)(C)n1nnnc1C(c1cc2cccc(C)c2[nH]c1=O)N1CCCC1 (stereo not drawn)	?	-	-	?	-
Cc1cccn2c(=O)c3cc(C#N)c(=NC(=O)c4cccs4)n(CC(C)C)c3nc12	-	-	?	-	?
